Results: PubChem BioAssay AID686971 (National Center for Advancing Translational Sciences (NCATS), 2013)
Among all 360,000 compounds or so, about 7,500 (2.1%) were called active. Another 8% or so got no clear call; they are omitted. Calls follow the shape of the dose curve; as a rule, active = well fitted cell-killing curve with a large enough effect; inconclusive = small, poorly fitted or top-dose-only effect, or effect the other way, or another doubt; inactive = no such curve, though single readings can be large or run the other way. The list comes from a sample in which actives are over-represented; it also holds similar structures and randomly drawn compounds. A call without a number means that no potency is given here.

assay: qHTS for induction of synthetic lethality in tumor cells producing 2HG: qHTS for the HT-1080-IDH1KD cell line; details: HT-1080 IDH1 knockdown viability, ATP luminescence, 48 h; series mostly up to 46.1 µM
Method in brief: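 IDH1KD HT-1080 cells, 750/well, RPMI + 5% FBS; compound pinned after 2 h settling; 48 h, 37 °C; CellTiter-Glo luminescence; % activity normalised to DMSO and no-cell wells; curves fitted, classed by r2 and efficacy.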
Potency is read from the fitted curve at half-maximal effect.

Structure (SMILES) | Potency
CN(c1ccccc1)S(=O)(=O)c1ccc(Cl)c(C(=O)OCC(=O)NCc2ccco2)c1 | inactive
Cc1cccc(CN2CCN(C3CN(Cc4cn(Cc5cc(C)cc(C)c5)nn4)S(=O)(=O)C3)CC2)c1 (stereo not drawn) | inactive
CN(C)c1ccc(C2N(C)C(=O)c3ccccc3N2C)cc1 (stereo not drawn) | inactive
NC(=O)NC(CC(=O)NNC(=O)c1ccccn1)c1ccc(Cl)cc1 (stereo not drawn) | inactive
O=C(NCC(O)c1nc2ccccc2[nH]1)c1ccc(Br)cc1 (stereo not drawn) | inactive
COc1ccc(/C=C2\SC(=S)N(CCC(=O)N3CCOCC3)C2=O)cc1OC | inactive
Cc1ccc(C)c(S(=O)(=O)N2CCN(c3ncnc4sccc34)CC2)c1 | 4.61 µM (active)
Cc1cc(=O)oc2cc(OCC3CC(c4ccccc4Cl)=NO3)ccc12 (stereo not drawn) | 0.447 µM (active)
COc1cccc(/C=N/Nc2cc(C)nc(-c3ccccc3O)n2)c1O | 6.51 µM (active)
O=C(CN1CCCCC1)N1c2ccccc2Sc2ccc(C(F)(F)F)cc21 | inactive
COc1ccc(-c2csc(Nc3cccc(C)n3)n2)cc1OC | inactive
CCCNC(=O)c1cc2c(c(-c3cccc(-c4ccc(C#N)cc4)c3)n1)[C@@H](CCO)N(C(=O)CC)C2 | inactive
Cc1cc(C)nc(NS(=O)(=O)c2ccc(N3C(=O)C4CCCCC4C3=O)cc2)n1 (stereo not drawn) | inactive
CCC(=O)N1Cc2cc(C(=O)NCc3cccc(F)c3)nc(-c3cccc(C4=CCCC4)c3)c2[C@H]1CCO | inactive
C/C(=N\NC(=S)NCc1ccccc1)c1ccc(Cl)cc1 | inactive
Cc1nn(C)c(C)c1NS(=O)(=O)c1ccc(OC(F)(F)F)cc1 | inactive
COc1ccc(CCn2c3c(c(=O)[nH]c2=S)CN(C(C)C)CN3)cc1OC | inactive
NC(CSC(c1ccccc1)(c1ccccc1)c1ccc(-c2ccccc2)cc1)C(=O)O (stereo not drawn) | inactive
COc1cccc(-c2cc3nc(NCc4ccccc4OC)n(C)c(=O)c3s2)c1 | inactive
CCOc1ccccc1N1CCN(C(=O)COc2ccc3c(C)cc(=O)oc3c2)CC1 | inactive
C[C@H]1CN([C@@H](C)CO)C(=O)c2cc(Br)cnc2O[C@H]1CN(C)S(=O)(=O)c1cccs1 | inactive

Structure (SMILES) | Potency
Nc1ncnc2c1ncn2[C@@H]1O[C@H](C(=O)NS(=O)(=O)c2c(Cl)nc3sccn23)[C@@H](O)[C@H]1O | inactive
O=C(Nc1ccc(Cl)cc1)N1CCc2[nH]c3ccccc3c2C1 | inactive
COCCCNC(=O)c1cccc2c(-c3ccc(O)c(OC)c3)coc12 | inactive
CC(C)c1ccc2c(c1)c(SC(C)(C)C)c(CC(C)(C)C(=O)O)n2Cc1ccc(Cl)cc1 | 18.4 µM (active)
COc1cc(C=NNC(=O)c2cccnc2)ccc1OC(=O)c1ccccc1F | inactive
CC(C)(O)C#Cc1ccc(CN2CCC(CO)(CCc3ccccc3)CC2)cc1 | inactive
COC(=O)c1ccc2nc(-c3ccccc3)c(Cc3ccc(OC)cc3C)n2c1 | inactive
Cn1c(CC(=O)NNC(=O)c2ccccc2F)nc2ccccc21 | inactive
COc1ccc(NC(=O)c2nc(-n3nc(C)cc3C)ccc2Cl)cc1Cl | inactive
Cn1cnc(S(=O)(=O)N2C[C@@H](O)COC[C@@H]3O[C@H](CC(=O)NC4CCC4)CC[C@H]32)c1 | inactive
COc1ccc(CNC(=O)/C(C#N)=C/c2cccc(OC)c2OC)cc1 | 25.9 µM (active)
COC(=O)C[C@H]1C=C[C@H](NC(=O)c2ccc(F)cc2)[C@@H](CO)O1 | inactive
CC1(C(=O)NCc2ccc(F)c(F)c2)Cc2c(-c3ccc4c(c3)OCO4)ccnc2O1 (stereo not drawn) | 4.61 µM (active)
C[C@@H]1CN([C@@H](C)CO)C(=O)CCCn2cc(nn2)CO[C@H]1CN(C)S(=O)(=O)c1ccc(-n2cccn2)cc1 | inactive
CC1=C(C(=O)N2CCOCC2)CC(CC(=O)NCc2cccs2)C(=O)N1CCCN1CCCC1=O (stereo not drawn) | inactive
O=C1[C@@H](c2ccccc2)[C@@H](c2ccccc2)N1c1cccnc1 | 16.4 µM (active)
O=C(Nc1ccc(Br)cn1)c1ccc([N+](=O)[O-])cc1Cl | inactive
COc1ccc(C(=O)OCC(=O)Nc2cc(C)on2)cc1F | inactive
COc1ccc(C(=NN)c2ccc(OC)cc2)cc1 | inactive
O=c1c2sccc2nc(SCc2cc(=O)n3ccccc3n2)n1-c1ccc(Br)cc1 | inactive
C[C@H]1CN([C@@H](C)CO)C(=O)CCCn2nncc2CO[C@@H]1CN(C)Cc1ccc(Oc2ccccc2)cc1 | inactive

Structure (SMILES) | Potency
CCOC(=O)c1ccc(NC(=O)c2cccnc2)cc1 | 14.6 µM (active)
O=C(Nc1ccncc1)c1ccc(Cl)c([N+](=O)[O-])c1 | inactive
C[C@H]1CN([C@@H](C)CO)C(=O)CCCn2cc(nn2)CO[C@@H]1CN(C)S(=O)(=O)c1ccccc1C#N | inactive
CCC(=C/c1sc2ccc3ccccc3c2[n+]1C)/C=C1\Sc2ccc3ccccc3c2N1C | 5.17 µM (active)
C/C(=N\Nc1ccc(Cl)nn1)c1ccccc1O | 3.26 µM (active)
CN(CCO)C(=O)c1nc[nH]c1C(=O)N(C)Cc1ccccc1 | inactive
CCCCc1nc2ccc(F)cc2cc1C | inactive
O=c1[nH]c(CCl)nc2cc(-c3ccc(Cl)cc3)sc12 | 11.6 µM (active)
CSc1ncnc2c1ncn2CCCNCC(C)c1ccccc1 (stereo not drawn) | inactive
O=C(NCc1ccccc1Cl)c1csc([C@@H]2O[C@H](CO)[C@@H](O)[C@H]2O)n1 | inactive
O=C(Nc1ccc(F)cc1)c1ccc(S(=O)(=O)NCc2cccnc2)cc1 | inactive
CC1=C(C(=O)N2CCOCC2)CC(CC(=O)NCCN2CCOCC2)C(=O)N1CCC1=CCCCC1 (stereo not drawn) | inactive
Cc1c(C(=O)N2CCCc3ccccc32)sc2nc(-c3ccccc3)cn12 | inactive
CC1(C(=O)NCc2ccccc2)CN(S(C)(=O)=O)CC(=O)N1CC(F)(F)F (stereo not drawn) | inactive
CC(C)CC1C(=O)N(Cc2cn(Cc3ccco3)nn2)CCS(=O)(=O)N1Cc1ccc(-c2ccc(Cl)c(Cl)c2)cc1 (stereo not drawn) | 18.4 µM (active)
COc1ccc([C@H]2C[C@@H](n3cc(COC(=O)c4ccccc4)nn3)[C@H](O)CN2C(=O)c2cccs2)cc1 | inactive
CCCOc1cccc(C(=O)NCCCNC(=O)c2cccnc2)c1 | inactive
CCNC(=O)C1(C)CCN(C(=O)c2ccccc2)C1 (stereo not drawn) | inactive
CSCc1nnc(NC(=O)c2ccc(S(=O)(=O)N3CCCCC3C)cc2)o1 (stereo not drawn) | inactive
CN(C)C(=O)c1cccc(-c2cnc3c(NC=O)cc(-c4ccc(C(=O)N5CCOCC5)cc4)cn23)c1 | inactive
COC(=O)Nc1nc2ccc(Sc3ccccc3)cc2[nH]1 | 0.82 µM (active)
